# According to the supplement of paper PMC12282887:
# ± gives the standard deviation of the averaged measurements.
# System: E. coli BW25113 marRABp lux reporter
# Experiment: promoter activity interaction Z-score (Lux/OD deviation from empty-vector control); higher = stronger promoter induction by the compound
# Protocol: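 E. coli BW25113 (wild type or ΔmarA/ΔsoxS/Δrob) carrying pTU175 luxCDABE promoter reporters was grown in LB in 384-well plates at 37°C with each of 94 compounds at 4 two-fold concentrations, in biological duplicates. Luminescence and OD600 were read every 30 min for 12 h and integrated as AUC over 8 h (0-8 h WT, 1-9 h mutants). Lux AUC was divided by OD AUC; the interaction score is the residual of a Huber robust fit of each promoter against the empty-vector control, then Z-transformed per promoter.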
structure (smiles),measurement,setting,value
C[C@H]1[C@H](NC(=O)/C(=N\OC(C)(C)C(=O)O)c2csc(N)n2)C(=O)N1S(=O)(=O)O [Aztreonam],promoter activity interaction Z-score,"0.0054 µg/ml, genetic background: wild type",-0.108 ± 0.36
same,promoter activity interaction Z-score,"0.0054 µg/ml, genetic background: ΔmarA",0.583 ± 0.95
same,promoter activity interaction Z-score,"0.0054 µg/ml, genetic background: Δrob",-0.202 ± 0.19
same,promoter activity interaction Z-score,"0.0054 µg/ml, genetic background: ΔsoxS",-0.188 ± 0.0033
same,promoter activity interaction Z-score,"0.011 µg/ml, genetic background: wild type",0.0506 ± 0.094
same,promoter activity interaction Z-score,"0.011 µg/ml, genetic background: ΔmarA",-0.139 ± 0.26
same,promoter activity interaction Z-score,"0.011 µg/ml, genetic background: Δrob",-0.0608 ± 0.52
same,promoter activity interaction Z-score,"0.011 µg/ml, genetic background: ΔsoxS",-0.218 ± 0.047
same,promoter activity interaction Z-score,"0.022 µg/ml, genetic background: wild type",0.0487 ± 0.33
same,promoter activity interaction Z-score,"0.022 µg/ml, genetic background: ΔmarA",0.0272 ± 0.41
same,promoter activity interaction Z-score,"0.022 µg/ml, genetic background: Δrob",-0.0627 ± 0.18
same,promoter activity interaction Z-score,"0.022 µg/ml, genetic background: ΔsoxS",-0.214 ± 0.088
Cc1onc(-c2ccccc2)c1C(=O)N[C@@H]1C(=O)N2[C@@H]1SC(C)(C)[C@@H]2C(=O)O [Oxacillin],promoter activity interaction Z-score,"0.53 µg/ml, genetic background: wild type",-0.0416 ± 0.14
same,promoter activity interaction Z-score,"0.53 µg/ml, genetic background: ΔmarA",-0.145 ± 0.48
same,promoter activity interaction Z-score,"0.53 µg/ml, genetic background: Δrob",-0.0895 ± 0.14
same,promoter activity interaction Z-score,"0.53 µg/ml, genetic background: ΔsoxS",0.143 ± 0.032
same,promoter activity interaction Z-score,"1.1 µg/ml, genetic background: wild type",0.221 ± 0.0058
same,promoter activity interaction Z-score,"1.1 µg/ml, genetic background: ΔmarA",0.189 ± 0.3
same,promoter activity interaction Z-score,"1.1 µg/ml, genetic background: Δrob",0.0302 ± 0.28
same,promoter activity interaction Z-score,"1.1 µg/ml, genetic background: ΔsoxS",0.214 ± 0.17
same,promoter activity interaction Z-score,"2.1 µg/ml, genetic background: wild type",-0.151 ± 0.12
same,promoter activity interaction Z-score,"2.1 µg/ml, genetic background: ΔmarA",-0.0728 ± 0.16
same,promoter activity interaction Z-score,"2.1 µg/ml, genetic background: Δrob",0.0223 ± 0.02
same,promoter activity interaction Z-score,"2.1 µg/ml, genetic background: ΔsoxS",0.133 ± 0.06
same,promoter activity interaction Z-score,"4.2 µg/ml, genetic background: wild type",0.0879 ± 0.03
same,promoter activity interaction Z-score,"4.2 µg/ml, genetic background: ΔmarA",0.194 ± 0.076
same,promoter activity interaction Z-score,"4.2 µg/ml, genetic background: Δrob",-0.03 ± 0.043
same,promoter activity interaction Z-score,"4.2 µg/ml, genetic background: ΔsoxS",0.211 ± 0.2
Nc1ccc(C(=O)O)cc1 [4-Aminobenzoic acid],promoter activity interaction Z-score,"8.6 µg/ml, genetic background: wild type",0.0884 ± 0.35
same,promoter activity interaction Z-score,"8.6 µg/ml, genetic background: ΔmarA",0.463 ± 0.36
same,promoter activity interaction Z-score,"8.6 µg/ml, genetic background: Δrob",0.185 ± 0.28
same,promoter activity interaction Z-score,"8.6 µg/ml, genetic background: ΔsoxS",0.0813 ± 0.12
same,promoter activity interaction Z-score,"17.1 µg/ml, genetic background: wild type",0.277 ± 0.097
same,promoter activity interaction Z-score,"17.1 µg/ml, genetic background: ΔmarA",0.444 ± 0.14
same,promoter activity interaction Z-score,"17.1 µg/ml, genetic background: Δrob",0.444 ± 0.27
same,promoter activity interaction Z-score,"17.1 µg/ml, genetic background: ΔsoxS",-0.00694 ± 0.024
same,promoter activity interaction Z-score,"34.3 µg/ml, genetic background: wild type",0.29 ± 0.32
same,promoter activity interaction Z-score,"34.3 µg/ml, genetic background: ΔmarA",-0.226 ± 0.0094
same,promoter activity interaction Z-score,"34.3 µg/ml, genetic background: Δrob",-0.189 ± 0.33
same,promoter activity interaction Z-score,"34.3 µg/ml, genetic background: ΔsoxS",0.117 ± 0.0092
same,promoter activity interaction Z-score,"68.6 µg/ml, genetic background: wild type",0.174 ± 0.024
same,promoter activity interaction Z-score,"68.6 µg/ml, genetic background: ΔmarA",1.1 ± 0.03
same,promoter activity interaction Z-score,"68.6 µg/ml, genetic background: Δrob",0.919 ± 0.45
same,promoter activity interaction Z-score,"68.6 µg/ml, genetic background: ΔsoxS",0.753 ± 0.38
